# Reference: PubChem BioAssay (EPA / NIEHS)
# Inconclusive results are not listed. Calls of active or inactive are those of the source. How the source made its calls: active means hit-call score of the fitted dose curve at least 0.9, where 1 is the maximum; inconclusive means response in the unintended direction; inactive means score below 0.9.
# Molecular target: human Serotonin, 5-Hydroxytryptamine Receptor 5A (5HT5A), HTR5A (gene 3361) (UniProt P47898)
# Assay: NVS_GPCR_h5HT5A: NovaScreen (NVS) G Protein-Coupled Receptor Assay for human Serotonin, 5-Hydroxytryptamine Receptor 5A (5HT5A) (AID 2283251)
# In short: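 Cell-free radioligand displacement binding on HEK293-derived membrane protein, 1 h incubation, filter-based scintillation counting. Primary screen in duplicate at 25 uM, actives followed in concentration series; loss of signal fitted versus DMSO.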
# Sequence of human Serotonin, 5-Hydroxytryptamine Receptor 5A (5HT5A), HTR5A (gene 3361) (P47898 whole entry, looked up): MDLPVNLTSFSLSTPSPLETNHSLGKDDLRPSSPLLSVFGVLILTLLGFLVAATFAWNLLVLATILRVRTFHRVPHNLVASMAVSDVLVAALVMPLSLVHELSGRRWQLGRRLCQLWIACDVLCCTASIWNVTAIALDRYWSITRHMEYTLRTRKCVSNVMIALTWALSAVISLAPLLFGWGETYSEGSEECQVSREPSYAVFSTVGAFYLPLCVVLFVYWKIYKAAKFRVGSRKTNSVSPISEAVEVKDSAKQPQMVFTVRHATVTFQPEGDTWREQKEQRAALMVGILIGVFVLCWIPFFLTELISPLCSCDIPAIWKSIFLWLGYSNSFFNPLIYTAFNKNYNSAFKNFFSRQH
Compound,AC50,outcome
C#CCOS(=O)OC1CCCCC1Oc1ccc(C(C)(C)C)cc1 (stereo not drawn),35 µM (active),
CC1COC(Cn2cncn2)(c2ccc(Oc3ccc(Cl)cc3)cc2Cl)O1 (stereo not drawn),6.37 µM (active),
Cc1cc(Cl)ccc1OCC(=O)O,,inactive
O=C(Nc1ccccc1)Nc1ccnc(Cl)c1,7.13 µM (active),
OC(c1ccc(Cl)cc1)(c1cncnc1)c1ccccc1Cl (stereo not drawn),,inactive
CCON=C(CC)C1=C(O)CC(c2c(C)cc(C)cc2C)CC1=O (stereo not drawn),,inactive
CCOc1cc(Oc2ccc(C(F)(F)F)cc2Cl)ccc1[N+](=O)[O-],,inactive
COc1nc(C)nc(NC(=O)NS(=O)(=O)c2ccccc2CCC(F)(F)F)n1,,inactive
CCNc1nc(Cl)nc(NC(C)C)n1,,inactive
CCCN(CCC)c1c([N+](=O)[O-])cc(S(N)(=O)=O)cc1[N+](=O)[O-],,inactive
Fc1ccc(Oc2ccnc3cc(Cl)cc(Cl)c23)cc1,,inactive
CON(C)C(=O)Nc1ccc(Cl)c(Cl)c1,7.75 µM (active),
COc1ccc(C(c2ccc(OC)cc2)C(Cl)(Cl)Cl)cc1,,inactive
